Results: PubChem BioAssay AID1159580 (chemical genetic matrix, 2015)
Among all 5,500 compounds or so, about 2,000 (36%) were called active. About 18% were inconclusive and are not listed. Rule as the data show it: active = normalized growth mostly below about 0.91 (no sharp cut-off); inconclusive = no clear call, values can overlap the other calls; inactive = mostly above about 0.92. The list shows a part of the results.

Test: chemical genetic growth profiling, strain panel (AID 1159580);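 also: tested at 20 µM; growth read once vehicle control cultures reached saturation at 30 °C; 1 = growth at the plate median or of vehicle wells; lower values mean less growth of the strain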
Details: S. cerevisiae deletion strains, growth OD
[1] = locus YAL040C, strain CLN3, hits give low values
[2] = locus YCL061C, strain MRC1 (second series), hits give low values
[3] = locus YER002W, strain NOP16, hits give low values
[4] = locus YGR078C, strain PAC10, hits give low values
[5] = locus YGR229C, strain SMI1, hits give low values
[6] = locus YJR075W, strain HOC1, hits give low values
[7] = locus YNL175C, strain NOP13, hits give low values
[8] = locus YNL197C, strain WHI3, hits give low values
[9] = locus YNL224C, strain SQS1, hits give low values
[10] = locus YNL322C, strain KRE1, hits give low values
[11] = locus YOR083W, strain WHI5 (second series), hits give low values

Measured: normalized growth

NCCNC(=O)Cc1ccc(NC(=O)Cc2ccc(Nc3ncnc4c3ncn4[C@@H]3O[C@H](CO)[C@H](O)C3O)cc2)cc1 (some centres undefined)
inactive: [1] 1.01 | [2] 0.999 | [3] 0.999 | [4] 1.01 | [5] 1.03 | [6] 1 | locus YMR263W, strain SAP30, hits give low values 1.01 | [7] 1.01 | [8] 1.02 | [9] 0.994 | [10] 1 | [11] 1.02

COC(=O)N1CCN(C(=O)Cc2ccc(Cl)c(Cl)c2)C(CN2CCCC2)C1 (centres undefined)
inactive: [1] 0.997 | [2] 1.01 | locus YDR150W, strain NUM1, hits give low values 1 | locus YDR363W, strain ESC2, hits give low values 1 | [3] 0.995 | [4] 1 | [5] 0.982 | [6] 1.01 | locus YMR307W, strain GAS1, hits give low values 1 | locus YNL128W, strain TEP1, hits give low values 1.01 | locus YNL153C, strain GIM3, hits give low values 1 | [7] 1.01 | [8] 1.04 | [9] 1 | [10] 1.01 | [11] 1.05 | locus YPL241C, strain CIN2, hits give low values 1
